# Assay results taken from the supplement of paper PMC9446081.
# ± gives the standard deviation of the averaged measurements.
# Legend:
# Test in all cases: relative enzymatic activity vs untreated control (fraction); higher = less inhibition
# Conditions in all cases: 100 µM; incubation time: 2 h at 37 C
# DNA gyrase = system: DNA gyrase
# Experimental: (§1)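 In vitro enzymatic inhibition assays (ProFoldin kits) for 12 purified essential E. coli enzymes or complexes, each treated with 218 active antibacterial compounds at 100 µM for 2 h at 37°C. Read-outs were fluorescence or absorbance (phosphate detection, dye binding), converted to activity via standard curves and expressed relative to untreated DMSO controls.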
# DNA helicase = DNA helicase (UniProt P0ACB1)
# Experimental: as §1
# DNA ligase = DNA ligase (UniProt B1XA82)
# Experimental: as §1
# DNA polymerase = DNA polymerase (UniProt P10443)
# Experimental: as §1
# DNA primase = DNA primase (UniProt P0ABS7)
# Experimental: as §1
# GlmU = GlmU (UniProt A7ZTU1)
# Experimental: as §1
# Guanlyate kinase = Guanlyate kinase (UniProt Q0TBG1)
# Experimental: as §1
# MurA = MurA (UniProt Q3YX52)
# Experimental: as §1
# MurD = biological target: T1, MurD (UniProt P14900)
# T1 sequence (whole entry): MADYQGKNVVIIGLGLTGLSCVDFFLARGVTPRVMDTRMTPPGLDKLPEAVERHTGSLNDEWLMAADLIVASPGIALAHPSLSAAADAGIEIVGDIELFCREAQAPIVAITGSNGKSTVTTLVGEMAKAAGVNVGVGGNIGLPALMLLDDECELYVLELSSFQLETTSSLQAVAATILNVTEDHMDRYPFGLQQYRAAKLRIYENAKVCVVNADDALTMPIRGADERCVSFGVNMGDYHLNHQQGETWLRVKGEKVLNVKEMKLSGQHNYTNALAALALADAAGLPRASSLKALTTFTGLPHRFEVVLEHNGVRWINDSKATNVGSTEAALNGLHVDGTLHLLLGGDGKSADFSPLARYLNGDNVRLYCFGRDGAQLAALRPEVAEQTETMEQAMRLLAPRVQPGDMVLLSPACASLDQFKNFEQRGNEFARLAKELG
# Experimental: as §1
# MurF = biological target: T2, MurF (UniProt P11880)
# T2 sequence (whole entry): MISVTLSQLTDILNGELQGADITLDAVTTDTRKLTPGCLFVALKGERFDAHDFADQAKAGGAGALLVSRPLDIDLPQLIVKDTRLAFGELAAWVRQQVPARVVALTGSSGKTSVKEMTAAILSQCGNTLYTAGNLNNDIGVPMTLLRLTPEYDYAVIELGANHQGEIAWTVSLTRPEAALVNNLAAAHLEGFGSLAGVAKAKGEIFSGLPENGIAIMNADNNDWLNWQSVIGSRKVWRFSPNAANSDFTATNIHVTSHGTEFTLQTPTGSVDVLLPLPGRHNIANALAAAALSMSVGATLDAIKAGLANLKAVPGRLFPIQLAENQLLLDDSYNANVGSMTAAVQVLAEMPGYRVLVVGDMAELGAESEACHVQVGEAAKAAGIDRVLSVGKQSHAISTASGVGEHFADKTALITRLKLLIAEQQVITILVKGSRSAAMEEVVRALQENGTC
# Experimental: as §1
# RNA polymerase = system: RNA polymerase
# Experimental: as §1
# Chain of Guanlyate kinase (Q0TBG1 whole entry): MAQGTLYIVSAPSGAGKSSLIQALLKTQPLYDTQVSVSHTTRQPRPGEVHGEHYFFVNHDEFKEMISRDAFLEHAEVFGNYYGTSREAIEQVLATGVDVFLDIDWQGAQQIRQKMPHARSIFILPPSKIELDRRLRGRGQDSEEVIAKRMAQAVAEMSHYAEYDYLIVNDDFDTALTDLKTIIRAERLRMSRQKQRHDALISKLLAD
# Chain of DNA helicase (P0ACB1 whole entry): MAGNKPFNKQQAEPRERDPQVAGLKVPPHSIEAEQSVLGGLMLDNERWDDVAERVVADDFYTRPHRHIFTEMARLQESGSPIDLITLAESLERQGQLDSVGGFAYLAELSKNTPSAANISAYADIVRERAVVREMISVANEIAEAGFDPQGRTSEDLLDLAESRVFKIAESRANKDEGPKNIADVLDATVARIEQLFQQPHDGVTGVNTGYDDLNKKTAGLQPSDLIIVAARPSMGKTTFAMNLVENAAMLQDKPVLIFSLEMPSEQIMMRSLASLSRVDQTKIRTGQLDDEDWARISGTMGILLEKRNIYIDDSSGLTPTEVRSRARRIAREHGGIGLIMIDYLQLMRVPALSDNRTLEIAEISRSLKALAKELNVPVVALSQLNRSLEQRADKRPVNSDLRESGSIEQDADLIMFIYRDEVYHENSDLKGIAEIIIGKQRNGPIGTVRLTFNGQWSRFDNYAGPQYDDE
# Chain of DNA polymerase (P10443 whole entry): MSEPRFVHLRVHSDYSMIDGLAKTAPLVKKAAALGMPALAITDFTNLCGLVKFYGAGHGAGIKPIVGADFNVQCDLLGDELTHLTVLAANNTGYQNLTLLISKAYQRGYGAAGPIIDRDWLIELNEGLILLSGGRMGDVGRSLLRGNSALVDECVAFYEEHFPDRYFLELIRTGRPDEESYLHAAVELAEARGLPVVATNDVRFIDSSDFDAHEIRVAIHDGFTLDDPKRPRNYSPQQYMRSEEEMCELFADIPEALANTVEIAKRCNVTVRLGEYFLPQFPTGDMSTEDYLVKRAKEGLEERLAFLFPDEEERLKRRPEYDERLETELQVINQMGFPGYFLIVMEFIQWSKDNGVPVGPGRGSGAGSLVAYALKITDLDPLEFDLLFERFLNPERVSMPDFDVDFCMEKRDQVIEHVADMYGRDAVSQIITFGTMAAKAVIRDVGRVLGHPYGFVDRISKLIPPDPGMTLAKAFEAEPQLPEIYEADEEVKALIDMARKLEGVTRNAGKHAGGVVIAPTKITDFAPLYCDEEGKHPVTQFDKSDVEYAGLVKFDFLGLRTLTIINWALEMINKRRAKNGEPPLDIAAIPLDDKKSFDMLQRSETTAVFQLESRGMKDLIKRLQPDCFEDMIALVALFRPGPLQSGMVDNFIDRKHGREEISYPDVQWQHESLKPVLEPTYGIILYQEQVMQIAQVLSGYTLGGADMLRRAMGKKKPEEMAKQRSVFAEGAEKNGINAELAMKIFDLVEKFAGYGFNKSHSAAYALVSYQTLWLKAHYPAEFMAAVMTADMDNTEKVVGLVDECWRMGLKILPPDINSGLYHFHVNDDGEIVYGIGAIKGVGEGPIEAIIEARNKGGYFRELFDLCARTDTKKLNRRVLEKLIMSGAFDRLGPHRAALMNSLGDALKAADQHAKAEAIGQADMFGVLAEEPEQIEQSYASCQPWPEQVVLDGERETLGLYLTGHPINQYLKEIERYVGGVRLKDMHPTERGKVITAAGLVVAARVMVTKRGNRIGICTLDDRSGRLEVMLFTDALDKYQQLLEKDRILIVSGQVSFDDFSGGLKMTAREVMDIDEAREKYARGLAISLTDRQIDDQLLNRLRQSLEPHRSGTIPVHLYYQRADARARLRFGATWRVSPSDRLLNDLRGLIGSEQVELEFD
# Chain of DNA primase (P0ABS7 whole entry): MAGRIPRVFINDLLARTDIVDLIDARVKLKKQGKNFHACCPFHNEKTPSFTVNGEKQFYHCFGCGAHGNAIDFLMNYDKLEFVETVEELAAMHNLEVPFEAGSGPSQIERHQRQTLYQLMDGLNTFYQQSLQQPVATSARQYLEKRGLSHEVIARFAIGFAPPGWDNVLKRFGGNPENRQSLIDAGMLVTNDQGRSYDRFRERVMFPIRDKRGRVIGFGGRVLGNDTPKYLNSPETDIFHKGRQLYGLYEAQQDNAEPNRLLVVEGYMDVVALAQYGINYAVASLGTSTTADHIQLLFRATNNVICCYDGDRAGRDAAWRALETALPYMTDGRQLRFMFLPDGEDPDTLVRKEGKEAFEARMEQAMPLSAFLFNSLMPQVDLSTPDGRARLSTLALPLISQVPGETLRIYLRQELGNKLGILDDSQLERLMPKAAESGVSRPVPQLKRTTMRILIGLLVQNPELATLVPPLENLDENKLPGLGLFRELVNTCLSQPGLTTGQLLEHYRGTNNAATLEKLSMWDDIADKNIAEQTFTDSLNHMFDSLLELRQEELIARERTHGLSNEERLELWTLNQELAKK
# Chain of DNA ligase (B1XA82 whole entry): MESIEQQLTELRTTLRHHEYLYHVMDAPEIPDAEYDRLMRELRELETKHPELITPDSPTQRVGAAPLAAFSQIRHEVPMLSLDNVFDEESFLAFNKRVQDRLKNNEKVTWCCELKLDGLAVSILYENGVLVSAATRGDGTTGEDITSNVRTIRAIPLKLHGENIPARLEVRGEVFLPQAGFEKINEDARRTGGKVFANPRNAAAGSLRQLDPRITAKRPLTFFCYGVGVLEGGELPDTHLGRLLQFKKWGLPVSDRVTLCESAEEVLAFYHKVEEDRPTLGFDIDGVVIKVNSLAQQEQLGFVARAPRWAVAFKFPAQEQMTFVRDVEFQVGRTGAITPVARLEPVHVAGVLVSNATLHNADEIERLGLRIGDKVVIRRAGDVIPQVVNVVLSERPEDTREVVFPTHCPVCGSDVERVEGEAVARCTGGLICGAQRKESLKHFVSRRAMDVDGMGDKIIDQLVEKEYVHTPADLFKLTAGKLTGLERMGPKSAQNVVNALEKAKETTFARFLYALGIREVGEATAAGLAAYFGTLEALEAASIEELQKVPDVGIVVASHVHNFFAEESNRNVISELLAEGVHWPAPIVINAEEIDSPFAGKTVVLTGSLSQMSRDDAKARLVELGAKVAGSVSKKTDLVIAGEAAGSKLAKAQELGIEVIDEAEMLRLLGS
# Chain of MurA (Q3YX52 whole entry): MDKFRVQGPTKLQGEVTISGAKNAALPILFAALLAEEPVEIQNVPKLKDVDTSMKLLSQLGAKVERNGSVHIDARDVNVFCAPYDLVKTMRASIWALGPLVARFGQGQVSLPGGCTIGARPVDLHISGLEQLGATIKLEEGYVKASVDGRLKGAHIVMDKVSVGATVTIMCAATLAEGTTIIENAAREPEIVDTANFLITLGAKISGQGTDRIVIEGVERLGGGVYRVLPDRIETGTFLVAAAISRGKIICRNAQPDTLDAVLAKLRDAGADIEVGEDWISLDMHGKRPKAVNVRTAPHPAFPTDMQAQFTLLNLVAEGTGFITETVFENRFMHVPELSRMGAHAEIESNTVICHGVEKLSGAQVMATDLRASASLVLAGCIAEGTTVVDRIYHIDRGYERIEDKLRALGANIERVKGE
# Chain of GlmU (A7ZTU1 whole entry, looked up): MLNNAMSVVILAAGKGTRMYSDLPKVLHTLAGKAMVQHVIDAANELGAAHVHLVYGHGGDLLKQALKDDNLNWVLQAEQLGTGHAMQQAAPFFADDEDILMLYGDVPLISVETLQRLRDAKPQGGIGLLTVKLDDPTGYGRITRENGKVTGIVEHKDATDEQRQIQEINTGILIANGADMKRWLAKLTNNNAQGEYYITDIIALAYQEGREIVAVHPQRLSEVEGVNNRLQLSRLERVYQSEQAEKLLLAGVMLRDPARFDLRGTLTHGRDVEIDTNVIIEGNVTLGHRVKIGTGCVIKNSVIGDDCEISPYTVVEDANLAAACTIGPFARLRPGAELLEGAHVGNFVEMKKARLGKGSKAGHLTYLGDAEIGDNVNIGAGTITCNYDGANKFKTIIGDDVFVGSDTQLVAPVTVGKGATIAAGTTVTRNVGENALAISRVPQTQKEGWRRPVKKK
SMILES,relative enzymatic activity (DNA gyrase),relative enzymatic activity (DNA helicase),relative enzymatic activity (DNA ligase),relative enzymatic activity (DNA polymerase),relative enzymatic activity (DNA primase),relative enzymatic activity (GlmU),relative enzymatic activity (Guanlyate kinase),relative enzymatic activity (MurA),relative enzymatic activity (MurD),relative enzymatic activity (MurF),relative enzymatic activity (RNA polymerase)
CCC1OC(=O)C(C)C(OC2CC(C)(OC)C(O)C(C)O2)C(C)C(OC2OC(C)CC(N(C)C)C2O)C(C)(O)CC(C)CN(C)C(C)C(O)C1(C)O (configuration not stated),1.09 ± 0.048,0.601 ± 0.15,1.06 ± 0.2,1.11 ± 0.15,0.712 ± 0.2,1.09 ± 0.14,1.04 ± 0.034,0.766 ± 0.061,0.572 ± 0.39,0.964 ± 0.17,0.843 ± 0.027
Cc1ccc(S(=O)(=O)O)cc1.NC1CCN(c2nc3c(cc2F)c(=O)c(C(=O)O)cn3-c2ccc(F)cc2F)C1.O (configuration not stated),1.41 ± 0.49,0.509 ± 0.054,1.02 ± 0.043,1.15 ± 0.22,0.892 ± 0.035,0.991 ± 0.05,0.699 ± 0.11,0.644 ± 0.029,0.935 ± 0.86,1.01 ± 0.21,0.771 ± 0.031
COc1ccc(Cc2cnc(N)nc2N)cc1OC,0.752 ± 0.41,0.508 ± 0.059,1.55 ± 0.21,1.21 ± 0.22,0.74 ± 0.24,1.019 ± 0.0077,0.993 ± 0.039,0.74 ± 0.026,0.583 ± 0.39,0.946 ± 0.2,0.9567 ± 0.0054
CCOC(=O)CCC(=O)O[C@H]1[C@H](O[C@@H]2[C@@H](C)[C@H](O[C@H]3C[C@@](C)(OC)[C@@H](O)[C@H](C)O3)[C@@H](C)C(=O)O[C@H](CC)[C@@](C)(O)[C@H](O)[C@@H](C)C(=O)[C@H](C)C[C@@]2(C)O)O[C@H](C)C[C@@H]1N(C)C,0.685 ± 0.3,0.691 ± 0.34,0.982 ± 0.061,1.17 ± 0.28,0.835 ± 0.0032,1.018 ± 0.0098,0.941 ± 0.052,0.816 ± 0.11,0.599 ± 0.4,0.961 ± 0.23,0.831 ± 0.037
COC1=C(OC)C(=O)C(CCCCCCCCCC[P+](c2ccccc2)(c2ccccc2)c2ccccc2)=C(C)C1=O,≤ 0,0.0205 ± 0.0027,0.705 ± 0.021,0.0027 ± 0.0017,≤ 0,0.155 ± 0.019,≤ 0,0.021 ± 0.0015,0.162 ± 0.074,0.211 ± 0.023,0.0008799 ± 4.6e-06
Cc1cc(=O)c(C(=O)N[C@@H](C(=O)N[C@@H]2C(=O)N3C(C(=O)O)=C(CSc4nnnn4C)CS[C@H]23)c2ccc(O)cc2)c[nH]1,0.759 ± 0.035,0.278 ± 0.28,0.862 ± 0.016,1.08 ± 0.15,0.766 ± 0.023,0.919 ± 0.03,0.946 ± 0.015,0.116 ± 0.018,0.634 ± 0.44,0.92 ± 0.2,0.505 ± 0.5
CN(C)[C@@H]1C(=O)[C@@H](C(N)=O)C(=O)[C@@]2(O)C(=O)[C@@H]3C(=O)c4c(O)c(NC(=O)CN5CCCC5)cc(F)c4C[C@H]3C[C@@H]12,0.0486 ± 0.069,0.103 ± 0.0053,0.94816 ± 9.1e-05,1.06 ± 0.31,0.456 ± 0.15,0.9445 ± 0.0056,0.347 ± 0.035,0.63 ± 0.26,0.632 ± 0.45,0.943 ± 0.19,0.118 ± 0.028
C[C@H]1[C@H](NC(=O)/C(=N\OC(C)(C)C(=O)O)c2csc(N)n2)C(=O)N1S(=O)(=O)O,0.898 ± 0.25,0.534 ± 0.15,0.815 ± 0.086,1.23 ± 0.28,0.8444 ± 0.0011,1.04 ± 0.031,1.04 ± 0.021,0.47 ± 0.14,0.623 ± 0.45,1.13 ± 0.55,0.869 ± 0.072
CN(C)C1C(O)=C(C(N)=O)C(=O)C2(O)C(O)=C3C(=O)c4c(O)ccc(Cl)c4C(C)(O)C3CC12.Cl (configuration not stated),1.15 ± 0.17,0.47 ± 0.023,1.03 ± 0.23,1.35 ± 0.47,0.707 ± 0.21,0.974 ± 0.048,0.961 ± 0.076,0.767 ± 0.014,0.584 ± 0.37,0.93 ± 0.17,0.822 ± 0.027
C/C(=C\C(=O)OCCCCCCCCC(=O)O)C[C@@H]1OC[C@H](C[C@@H]2O[C@H]2[C@@H](C)[C@H](C)O)[C@@H](O)[C@H]1O,0.849 ± 0.24,0.52 ± 0.098,0.897 ± 0.013,0.512 ± 0.72,0.807 ± 0.031,0.999 ± 0.045,1.06 ± 0.087,0.688 ± 0.19,0.607 ± 0.43,1.17 ± 0.52,0.935 ± 0.11
O=c1[nH]c(=O)n([C@H]2C[C@H](O)[C@@H](CO)O2)cc1F,0.574 ± 0.53,0.629 ± 0.23,0.789 ± 0.18,1.15 ± 0.27,0.8368 ± 0.0026,0.979 ± 0.066,0.927 ± 0.06,0.762 ± 0.13,0.584 ± 0.38,0.953 ± 0.23,0.7944 ± 0.0043
Oc1ccc(Cl)c2cccnc12,0.354 ± 0.41,0.534 ± 0.19,1.03 ± 0.24,1.12 ± 0.21,0.7986 ± 0.0017,0.9167 ± 0.0045,0.821 ± 0.036,0.442 ± 0.04,0.656 ± 0.46,1.02 ± 0.23,0.854 ± 0.1
CN(C)C1C(O)=C(C(N)=O)C(=O)C2(O)C(O)=C3C(=O)c4c(O)cccc4C(C)(O)C3C(O)C12.Cl (configuration not stated),0.0137 ± 0.019,0.171 ± 0.03,0.908 ± 0.21,0.4407 ± 0.0041,0.517 ± 0.0096,1.02 ± 0.013,0.521 ± 0.0059,0.0726 ± 0.028,0.635 ± 0.42,1.02 ± 0.25,0.177 ± 0.017
CCn1cc(C(=O)O)c(=O)c2cc(F)c(N3CCNC(C)C3)c(F)c21.Cl (configuration not stated),0.0253 ± 0.036,0.786 ± 0.38,1.442 ± 0.0066,1.29 ± 0.3,0.712 ± 0.2,1.09 ± 0.16,1 ± 0.097,0.728 ± 0.031,0.577 ± 0.38,0.554 ± 0.78,1.16 ± 0.36
CCC1OC(=O)C(C)C(=O)C(C)C(OC2OC(C)CC(N(C)C)C2O)C(C)(OC)CC(C)C(=O)C(C)C2N(CCCCn3cnc(-c4cccnc4)c3)C(=O)OC12C (configuration not stated),0.862 ± 0.39,0.396 ± 0.024,1.1 ± 0.3,1.24 ± 0.3,0.854 ± 0.012,0.9359 ± 0.0057,0.967 ± 0.099,0.668 ± 0.05,0.525 ± 0.34,0.799 ± 0.13,0.822 ± 0.037
O=C1OC(=O)[C@H]2[C@@H]1[C@H]1CC[C@H]2O1,0.864 ± 0.32,0.551 ± 0.09,1.15 ± 0.085,1.01 ± 0.012,0.811 ± 0.0082,1.07 ± 0.033,1.01 ± 0.066,0.734 ± 0.16,0.606 ± 0.38,0.979 ± 0.22,0.888 ± 0.18
CC1CN(c2c(F)c(N)c3c(=O)c(C(=O)O)cn(C4CC4)c3c2F)CC(C)N1 (configuration not stated),0.00841 ± 0.012,0.442 ± 0.043,1.49 ± 0.054,1.23 ± 0.24,0.715 ± 0.21,0.913 ± 0.04,0.883 ± 0.029,0.603 ± 0.083,0.597 ± 0.4,0.543 ± 0.76,0.92 ± 0.0099
